IL1B secr inh: qHTS for Inhibitors of Inflammasome Signaling: IL-1-beta AlphaLISA Primary Screen; THP-1 LPS/ATP IL-1B secretion, AlphaLISA, 16 h; active compounds read low; activity change, % at 57.5 µM; AID 743279, 2014; hit rate 4.7% among 360,000; in the data active = activity change below about -50%; inconclusive = mostly about -30% to -49%
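Secreted IL-1B measured by AlphaLISA bead assay after 16 h compound exposure of THP-1 cells; compounds (final up to 57.5 uM) added 1 h before LPS (250 ng/mL) and ATP (1.25 mM) stimulation; lower signal means less secretion.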
TDP1 cell CPT: qHTS for Inhibitors of human tyrosyl-DNA phosphodiesterase 1 (TDP1): qHTS in cells in presence of CPT | chicken DT40 Tdp1-/-;hTDP1 cells + 20 nM CPT, ATP luminescence, 48 h | Potency, µM (top dose mostly 46.2 µM), actives largely listed as inhibitors | hit rate 12% among 420,000; note: nearly all actives have a fitted effect of over 55% in size
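Chicken DT40 Tdp1-/- cells stably complemented with human TDP1 were seeded at 400 cells/well in medium containing 20 nM camptothecin, exposed to pin-transferred compounds, and grown at 37 °C for at least 48 hr. Viability was read as ATP luminescence.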
DT40 TDP1 no CPT: qHTS for Inhibitors of human tyrosyl-DNA phosphodiesterase 1 (TDP1): qHTS in cells in absence of CPT | Potency, µM (titrated, usually from 46.2 µM), most hits filed as inhibitors | AID 686978, 2013 | DT40 Tdp1-/- hTDP1 cells, no CPT, ATP luminescence, 48 h | hit rate 15% among 420,000; note: nearly all actives have a fitted effect of over 55% in size
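No-CPT arm: Tdp1-/-;hTDP1 DT40 cells (400/well) plus compounds, incubated ≥48 hr at 37 °C. Readout CellTiter-Glo luminescence.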
HT1080 IDH1KD tx: qHTS for induction of synthetic lethality in tumor cells producing 2HG: qHTS for the HT-1080-IDH1KD cell line | HT-1080 IDH1 knockdown viability, ATP luminescence, 48 h | Potency, µM (titrated, usually from 46.1 µM), hits mostly cytotoxic | hit rate 2% among 360,000 | AID 686971, 2013
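After a 2 h attachment period, IDH1KD HT-1080 cells took pin-transferred compound for 48 h at 37 °C; ATP-based luminescence after 10 min room-temperature reagent incubation reported viability.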
HT1080NT lethal: qHTS for induction of synthetic lethality in tumor cells producing 2HG: qHTS for the HT-1080-NT fibrosarcoma cell line; hit rate 1.6% among 360,000; HT-1080-NT fibrosarcoma viability, CellTiter-Glo ATP luminescence, 48 h; Potency, µM (top dose mostly 46.1 µM), most hits filed as cytotoxic;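 note: NT is the 2HG producing partner of a matched IDH1 knockdown line; nearly all actives have a fitted effect of over 55% in size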
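HT-1080-NT; 750 cells/well; 5% FBS RPMI; 48 h compound, 37 degrees C; CellTiter-Glo luminescence; curve fitting and curve-class assignment.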
Hits are given with their value; n = inactive; u = inconclusive; x = no result shown; [ ] = another dose, or the depositor's remark. Shown are actives, neighbours in structure and some others; about 19% of the full set was active somewhere. Unless noted, calls come from the whole dose curve; as a rule, active = well fitted curve in the direction sought with a large enough effect; inconclusive = small, poorly fitted or top-dose-only effect, or another doubt; inactive = no such curve, though single readings can be large; an effect the other way counts as inactive or inconclusive.

SMILES	IL1B secr inh	TDP1 cell CPT	DT40 TDP1 no CPT	HT1080 IDH1KD tx	HT1080NT lethal
Cc1cc(NC(=O)c2ccc3nccnc3c2)ccc1Br	n	u	u	n	n
Cc1c(C)c(C)c(/C=C/c2ccnc3ccccc23)c(C)c1C	x	11µM	11µM	x	x
COC(=O)C1(C(=O)OC)C/C=C\CN(S(=O)(=O)c2ccccc2[N+](=O)[O-])CC1	n	n	n	n	n
Nc1nonc1C(=O)NCCNS(=O)(=O)c1ccc(F)cc1	n	n	n	n	n
Cc1ccc(S(=O)(=O)Nc2c(C)nn(C)c2C)c(C)c1	n	u	u	n	n
CCOC(=O)[C@H]1[C@H]2COc3ccc(Cl)cc3[C@@H]2N2C(=O)c3cc(OC)ccc3NC(=O)[C@@]12C	n	u	23.1µM	n	n
COc1ccccc1CNC(=O)COc1ccccc1C(=O)c1cnn(-c2ccccc2)c1	n	23.1µM	u	n	n[9.24 µM]
CC(C)CC(c1nnnn1Cc1ccccc1)N1CCC(C(N)=O)CC1 (stereo not drawn)	n	n	n	n	n
CC(=O)Nc1ccccc1OCCCN1CCC(C(O)(c2ccccc2)c2ccccc2)CC1	n	u	u	u	u
O=C(/C=C/[C@H]1O[C@@H](n2cnc3c(NC(=O)c4ccccc4)ncnc32)[C@H](O)[C@@H]1O)NCc1cccc2ccccc12	n	n	n	n	n
CCCCNc1c(CC(C)C)nc2nc(C)cc(C)n12	n	16.4µM	23.1µM	n	n
CCCNC(=O)C1(C)CCCN(CCC(=O)c2ccccc2)C1 (stereo not drawn)	u	5.8µM	7.3µM	u	u
COc1ccc(C2=C(Nc3ccccc3)c3ccccc3C2=O)cc1	n	n	u	n	n
Cc1cc(C(=O)CN2C(=O)C(=O)N(Cc3ccco3)C2=O)c(C)n1CCc1ccccc1	n	23µM	18µM	u	u
CC1C(=O)N(Cc2cn(Cc3ccco3)nn2)CCS(=O)(=O)N1Cc1ccc(-c2ccc(F)nc2)cc1 (stereo not drawn)	n	n	u	n	n
COc1ccc(C(=S)N2CCOCC2)cc1OS(=O)(=O)c1ccc(Br)cc1	n	u	u	n	n
CCOc1ccc(NC(=O)CNC(=O)c2ccc([N+](=O)[O-])cc2)cc1	n	u	n	n	n
COc1ccnc(Oc2ccccc2)c1C#N	n	n	n	n	n
CCN(CC)CC(=O)Nc1cc(N(C)C)nc2ccccc12	x	n	n	n	n
CCCCNc1c(-c2ccccn2)nc2nc(C)cc(C)n12	n	u	u	n	n
COc1ccc(N2CCN(C(=O)C(C)(C)Oc3ccc(Cl)cc3)CC2)cc1	n	u	u	n	n
O=C1C=C(c2cccc(O)c2)C[C@@H](c2ccc(F)cc2)C1	n	21µM	u	n	n
COc1ccc(NC(=O)c2ccc3c(=O)n4nc(Nc5ccccc5C)sc4nc3c2)cc1Cl	x	7.3µM	5.8µM	x	x
CCOC(=O)c1cccc(NC(=O)CCc2c(C)nc3cc(-c4ccc(Cl)cc4)nn3c2C)c1	x	21µM	16µM	x	x
O=C(N/N=C/c1ccccc1O)c1cc[n+]([O-])cc1	n	14.6µM	29.1µM	u	n
SMILES	IL1B secr inh	TDP1 cell CPT	DT40 TDP1 no CPT	HT1080 IDH1KD tx	HT1080NT lethal
COc1cc2c(cc1OC)C(C)N(C(=O)CCNC(=O)c1ccccc1)CC2 (stereo not drawn)	n	n	n	n	n
O=S1(=O)CCOC[C@H](CC2CCCCC2)N1Cc1ccccc1Br	n	u	21µM	n	n
O=C(/C=C\Nc1ccc2c(c1)OCO2)c1cccs1	n	n	n	6.5µM	u
Cc1ccc(CNC(=O)c2ccc(-n3cccc3)cc2)cc1	n	n	n	n	n
Cc1cc(C)c2c(c1)SC1=NC(c3ccccc3)(C(F)(F)F)NC(=O)N12 (stereo not drawn)	-55.9	u	u	n	n
O=C(OCc1ccc([N+](=O)[O-])cc1)c1cc(S(=O)(=O)N2CCCCC2)ccc1N1CCOCC1	n	15µM	7.3µM	n	n
Cc1ccsc1/C=N/NC(=O)CC(=O)NCC(C)C	n	n	n	n	n
COc1cc(OC)c(NC(=O)C2CCN(S(=O)(=O)c3ccc4c(c3)oc(=O)n4C)CC2)cc1Cl	x	n	n	x	x
C=CCn1c(O)c(N=NC(=S)Nc2ccccc2F)c2cc(S(=O)(=O)N3CCOCC3)ccc21	n	0.73µM	0.73µM	u	u
CCOC(=O)N1CCN(C(=O)c2noc3c2COc2ccccc2-3)CC1	n	u	n	n	n
COc1cc(OC)c(C(=O)N2CCN(c3ccccn3)CC2)cc1OC	n	n	n	n	n
COc1cccc(OC)c1C(=O)Nc1cccc(-c2nc3cc(C)cc(C)c3o2)c1	x	13µM	7.3µM	x	x
Cc1ccc(S(=O)(=O)NCCS(=O)(=O)N2CCN(c3ccccc3)CC2)cc1	n	n	u	n	n
COc1ccc(/C=C/C(=O)c2ccc(O)cc2)cc1	-80	n	u	n	n
Cc1ccc(S(=O)(=O)Oc2ccccc2N2C(=O)C3C4CCC(C4)C3C2=O)cc1 (stereo not drawn)	n	n	n	n	n
N=c1n(Cc2ccccc2)c2ccccc2n1CC(O)COc1ccccc1 (stereo not drawn)	-87.8	7.31µM	6.51µM	u	u
O=C(COC(=O)c1cc(=O)[nH]c2ccccc12)Nc1ccc(Cl)cn1	n	n	n	n	n
CC(C)C[C@H]1CNC(=S)N1CC1CCN(CCCC2CCCCC2)CC1	-54	18µM	u	n	n
O=C(O)/C=C/C(=O)NNC(=O)c1cccc(Br)c1	n	n	u	n	n
CC(Oc1ccc2c(c1)c1ccnc3c4ccccc4c(=O)n2c13)C(=O)NCCN1CCOCC1 (stereo not drawn)	-51	8.2µM	7.3µM	n	n
Cc1cccc(Nc2nnc(SCC(=O)Nc3ncc(C(F)(F)F)cc3Cl)s2)c1C	n	u	u	n	n
O=[N+]([O-])/C(C(Cl)=C(Cl)Cl)=C(/Sc1ccccc1)N1CCCCC1	-89	u	13µM	n	n
COc1ccc2cc3c(N)nn(C(=O)c4ccc(Cl)c([N+](=O)[O-])c4)c3nc2c1	n	u	u	n	n
O=C(NCCc1ccc2c(c1)OCCO2)c1cc(S(=O)(=O)N2CCCC2)ccc1Br	n	u	u	n	n
COc1ccc(S(=O)(=O)N2c3cc(Cl)ccc3Oc3nc4ccccc4nc32)cc1	n	0.73µM	1.6µM	0.92µM	u
SMILES	IL1B secr inh	TDP1 cell CPT	DT40 TDP1 no CPT	HT1080 IDH1KD tx	HT1080NT lethal
Cc1cccc(C)c1NC(=O)c1nc(SC(C)C)ncc1Cl	x	18µM	u	x	x
O=C(Cc1ccccc1)Nc1ccccc1N1CCOCC1	n	n	n	n	n
Cc1ccccc1C(=O)Nc1ccc2nc(Nc3cccc(C(F)(F)F)c3)cc(C)c2c1	x	21µM	18µM	x	x
COc1cc(-c2nnc(COc3ccc4cc(Br)ccc4c3)o2)cc(OC)c1OC	n	23µM	21µM	n	n
CN(C)C=Nc1ncc2c3ccccc3n(Cc3ccccc3)c2c1C#N	n	n	u	n	n
CC(C)C1Cc2[nH][nH]c(=O)c2C(C2CC2)O1 (stereo not drawn)	n	n	n	n	n
